Source: PubChem BioAssay (University of Kansas High Throughput Screening Laboratory)
Shown are actives, neighbours in structure and some others; about 3.6% of the full set was active somewhere.
mHTT-CaM PPI inh – mHTT-calmodulin interaction abrogation; AID 1671202; AlphaScreen His-mHTT/GST-CaM binding, luminescence; inhibition, % at 15 µM; actives 3.6% (n = 190,000);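 note: 0% = both proteins with DMSO and 100% = one protein alone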
Target sequence (P42858 whole entry, looked up, stated change not applied): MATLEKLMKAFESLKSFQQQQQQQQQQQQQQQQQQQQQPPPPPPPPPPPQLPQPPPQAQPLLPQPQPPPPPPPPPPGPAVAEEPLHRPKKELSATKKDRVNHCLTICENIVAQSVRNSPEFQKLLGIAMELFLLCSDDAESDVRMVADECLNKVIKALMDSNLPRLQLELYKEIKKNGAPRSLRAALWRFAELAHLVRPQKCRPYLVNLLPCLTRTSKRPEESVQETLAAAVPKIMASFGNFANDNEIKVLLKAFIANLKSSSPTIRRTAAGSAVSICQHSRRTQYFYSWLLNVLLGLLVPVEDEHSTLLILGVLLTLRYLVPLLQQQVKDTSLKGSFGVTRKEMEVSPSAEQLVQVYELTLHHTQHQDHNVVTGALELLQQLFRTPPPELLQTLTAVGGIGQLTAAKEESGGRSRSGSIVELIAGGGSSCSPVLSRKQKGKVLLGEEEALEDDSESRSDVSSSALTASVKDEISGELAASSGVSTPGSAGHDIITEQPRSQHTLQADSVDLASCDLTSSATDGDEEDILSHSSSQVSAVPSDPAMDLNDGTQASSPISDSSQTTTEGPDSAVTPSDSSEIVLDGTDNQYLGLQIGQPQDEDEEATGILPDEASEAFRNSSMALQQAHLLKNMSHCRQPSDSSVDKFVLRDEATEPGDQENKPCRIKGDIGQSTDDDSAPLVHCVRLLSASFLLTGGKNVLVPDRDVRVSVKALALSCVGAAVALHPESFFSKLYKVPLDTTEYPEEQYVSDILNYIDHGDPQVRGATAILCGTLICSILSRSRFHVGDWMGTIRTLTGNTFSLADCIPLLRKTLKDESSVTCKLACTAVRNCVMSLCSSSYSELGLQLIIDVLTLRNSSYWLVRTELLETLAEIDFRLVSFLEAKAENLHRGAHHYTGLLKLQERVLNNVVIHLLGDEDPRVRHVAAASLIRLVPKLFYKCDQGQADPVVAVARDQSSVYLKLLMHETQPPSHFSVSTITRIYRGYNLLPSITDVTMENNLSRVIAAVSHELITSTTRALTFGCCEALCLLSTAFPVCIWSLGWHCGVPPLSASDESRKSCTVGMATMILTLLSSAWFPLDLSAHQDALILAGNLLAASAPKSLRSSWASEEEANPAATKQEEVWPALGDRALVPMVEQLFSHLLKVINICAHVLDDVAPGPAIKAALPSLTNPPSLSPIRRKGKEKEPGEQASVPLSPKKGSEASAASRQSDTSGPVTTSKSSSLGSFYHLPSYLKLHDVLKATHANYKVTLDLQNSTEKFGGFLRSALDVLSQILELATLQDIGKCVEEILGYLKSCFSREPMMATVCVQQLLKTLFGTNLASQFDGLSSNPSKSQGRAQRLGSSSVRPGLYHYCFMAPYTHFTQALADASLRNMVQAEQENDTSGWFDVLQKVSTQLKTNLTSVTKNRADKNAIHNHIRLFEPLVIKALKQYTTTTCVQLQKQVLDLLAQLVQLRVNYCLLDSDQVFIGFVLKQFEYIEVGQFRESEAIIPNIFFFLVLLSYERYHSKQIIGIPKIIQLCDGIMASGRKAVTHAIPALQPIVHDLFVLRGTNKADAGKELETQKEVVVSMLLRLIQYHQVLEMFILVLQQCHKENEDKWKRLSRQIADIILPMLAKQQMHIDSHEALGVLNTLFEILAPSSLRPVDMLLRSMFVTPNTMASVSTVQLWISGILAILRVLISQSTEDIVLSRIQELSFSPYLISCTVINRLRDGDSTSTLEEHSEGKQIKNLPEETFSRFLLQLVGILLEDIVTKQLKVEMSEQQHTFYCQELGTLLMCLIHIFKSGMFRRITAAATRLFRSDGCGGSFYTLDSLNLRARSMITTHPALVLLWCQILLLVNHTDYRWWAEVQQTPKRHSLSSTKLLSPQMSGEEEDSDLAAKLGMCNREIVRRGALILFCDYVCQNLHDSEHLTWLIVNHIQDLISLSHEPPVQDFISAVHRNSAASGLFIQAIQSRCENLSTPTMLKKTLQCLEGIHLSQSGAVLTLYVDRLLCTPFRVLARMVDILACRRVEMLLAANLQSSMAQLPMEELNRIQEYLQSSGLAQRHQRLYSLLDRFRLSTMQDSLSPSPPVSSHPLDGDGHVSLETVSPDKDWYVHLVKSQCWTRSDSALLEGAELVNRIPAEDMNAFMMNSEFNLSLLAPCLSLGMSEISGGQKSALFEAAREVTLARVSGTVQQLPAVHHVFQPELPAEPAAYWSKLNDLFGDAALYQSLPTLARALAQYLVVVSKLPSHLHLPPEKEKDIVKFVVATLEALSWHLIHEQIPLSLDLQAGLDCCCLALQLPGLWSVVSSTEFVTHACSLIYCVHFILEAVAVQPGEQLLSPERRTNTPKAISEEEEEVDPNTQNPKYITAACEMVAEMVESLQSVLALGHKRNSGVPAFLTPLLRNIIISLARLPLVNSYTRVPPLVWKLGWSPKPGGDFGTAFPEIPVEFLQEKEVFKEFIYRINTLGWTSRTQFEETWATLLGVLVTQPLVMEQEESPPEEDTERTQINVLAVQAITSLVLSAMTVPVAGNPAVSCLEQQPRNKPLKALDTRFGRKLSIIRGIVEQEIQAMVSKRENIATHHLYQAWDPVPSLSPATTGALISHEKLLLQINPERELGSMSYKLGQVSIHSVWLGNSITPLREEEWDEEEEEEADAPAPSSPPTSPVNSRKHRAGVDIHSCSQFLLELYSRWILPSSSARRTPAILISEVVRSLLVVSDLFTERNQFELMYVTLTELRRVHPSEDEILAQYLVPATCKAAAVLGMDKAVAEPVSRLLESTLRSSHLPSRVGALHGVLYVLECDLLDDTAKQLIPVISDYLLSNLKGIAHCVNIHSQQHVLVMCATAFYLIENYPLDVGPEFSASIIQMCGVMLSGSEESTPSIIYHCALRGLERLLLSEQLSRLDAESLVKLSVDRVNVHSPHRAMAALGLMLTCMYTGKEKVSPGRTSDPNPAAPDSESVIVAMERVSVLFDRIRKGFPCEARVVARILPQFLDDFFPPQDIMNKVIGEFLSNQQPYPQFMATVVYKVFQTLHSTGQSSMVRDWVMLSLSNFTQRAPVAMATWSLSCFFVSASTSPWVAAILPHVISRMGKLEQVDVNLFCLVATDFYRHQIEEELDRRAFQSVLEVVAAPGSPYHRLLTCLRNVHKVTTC
Pf apPOL block – Pf-apPOL DNA polymerase inhibition; Recombinant Pf-apPOL, molecular beacon fluorescence, 1.5 h; inhibition, % at 10 µM; actives 0.25% (n = 210,000)
* hit, by the source's call; · = no result given. Cut-off read from the data, not from the text of the source: active = inhibition above about 50%; inactive = the rest.

SMILES	mHTT-CaM PPI inh	Pf apPOL block
CC1CN(S(=O)(=O)c2ccc(C(=O)Nc3nnc(-c4ccccc4Cl)o3)cc2)CC(C)O1 (stereo not given)	11	-21
O=C(Nc1cccc(Cl)c1)c1cc(S(=O)(=O)NCCc2ccc(Cl)cc2)ccc1F	80*	-8
COCC(C)NC(=O)c1ccc(NC(C)=O)cc1 (stereo not given)	-2	-2
CC(=O)Nc1ccccc1-c1nnc(SCc2ccccc2)[nH]c1=O	2	-2
O=S(=O)(NCCSCc1ccc(Cl)c(Cl)c1)c1ccc2c(c1)OCCO2	51*	-6
O=C(Nc1cccnc1)Nc1csc(-c2ccc(C(F)(F)F)cc2)n1	·	4
COc1cc(C2Oc3ccccc3C=C2[N+](=O)[O-])ccc1OCc1ccccc1 (stereo not given)	37	-3
Cc1cccc(NC(=O)CSc2nnc3c(n2)C2(C)CCC3C2(C)C)c1 (stereo not given)	-4	1
CCCC(=O)Nc1cccc(NC(=O)COc2ccc(Br)cc2)c1	2	-4
O=C(CC(=O)c1ccccc1O)c1cccc(F)c1	57*	2
O=C(Nc1ccc2c(c1)OCCO2)C(c1ccccc1)c1ccccc1	-9	-2
Cc1ccccc1-n1nc2c(c1NC(=O)c1cccc(Cl)c1)CSC2	71*	-5
CCN1CCN(C/C=C/c2ccccc2)CC1	-6	-2
COc1ccc(-c2nc3sc(C)c(C)c3c(=O)[nH]2)cc1[N+](=O)[O-]	-3	-6
C=CCNC(=O)c1c[nH]c2ccc(S(=O)(=O)N(C)c3ccc(Br)cc3)cc2c1=O	55*	-6
Cc1nc(C)c2c(n1)N(Cc1cccc(F)c1)C(=O)CC2	-11	29
COCCn1cc2c3c(cccc31)CN(C(=O)Cc1c(F)cccc1Cl)CC2	-3	0
C[C@H]1[C@@H](OC(=O)Oc2ccc([N+](=O)[O-])cc2)CC[C@@]23CCCN2C(=O)CCC[C@@H]13	10	-9
COc1cccc(OCC(O)Cn2c(Cc3ccccc3)nc3ccccc32)c1 (stereo not given)	11	1
CCc1ccc(NC(=O)N2CCCC2c2cccc(F)c2)cc1 (stereo not given)	-12	-5
O=C(c1cn2ccccc2n1)N1CCC(N2CCCCC2)CC1	-4	1
Cc1cccc(C2=NN(c3ccccc3)[C@H](CO)[C@H]2c2ccc(F)cc2)c1	81*	-7
O=C(NCc1ccc(F)cc1Cl)C1CCc2sc(C(=O)N3CCOCC3)cc2C1 (stereo not given)	1	-4
CC1CN(CC(O)COc2ccc(C34CC5CC(CC(C5)C3)C4)cc2)CC(C)O1 (stereo not given)	18	0
CCc1ccccc1NC(=O)C1CC(=O)N(CCc2c[nH]c3ccc(Cl)cc23)C1 (stereo not given)	88*	-3
SMILES	mHTT-CaM PPI inh	Pf apPOL block
COc1ccc(C2C3=C(CCCC3=O)NC3=C2C(=O)c2ccccc23)cc1 (stereo not given)	61*	-2
O=C(CCN1CCN(C2c3ccccc3-c3ccccc32)CC1)Nc1ccccc1F	15	-2
COc1ccc(Nc2cc(-n3cccn3)ncn2)cc1	-3	-1
Cn1cnnc1Sc1ccc([N+](=O)[O-])c2ncccc12	2	5
Cc1ccc(N(C(=O)c2ccc(C(C)(C)C)cc2)C2C=CS(=O)(=O)C2)cc1 (stereo not given)	20	80*
CC(=O)N1N=C(c2ccccc2)CC1c1ccccc1[N+](=O)[O-] (stereo not given)	0	-35
COc1cc(SC)ccc1C(=O)n1nnc2ccccc21	91*	-8
Cc1ccc2n1CCN(C(=O)Nc1ccccc1C(F)(F)F)C2C(C)C (stereo not given)	-1	-1
Cc1sc2ncnc(N3CCCC(C)C3)c2c1C(=O)Nc1ccccc1 (stereo not given)	2	-1
O=C(Cn1nc2c(c1NC(=O)C1COc3ccccc3O1)CSC2)NCc1ccco1 (stereo not given)	94*	20
Cc1ccc(OCC(=O)NC2CC(C)(C)NC(C)(C)C2)c(Br)c1	3	-7
COc1cc(OC)cc(N2CCN(Cc3ccc(F)cc3)C(C)C2=O)c1 (stereo not given)	79*	-5
CC12CCC(C(=O)Nc3ccccc3F)(CC1=O)C2(C)C (stereo not given)	1	6
Cc1cc(NC(=O)C2CCCN(c3ccc(-c4ccc(Cl)cc4)nn3)C2)on1 (stereo not given)	-9	-13
CCCCOc1ccc(C(=O)Nc2ccc(NC(=O)CCC)cc2)cc1	0	99*
COc1ccc(NC(=O)C2CCCN(c3nccc4sccc34)C2)cc1 (stereo not given)	33	-3
CCOc1ccc(S(=O)(=O)N2CCCC2c2nc(-c3cccc(Cl)c3)no2)cc1 (stereo not given)	-7	0
O=C(Nc1ccccc1)N1CCn2cccc2C1Cc1ccccc1 (stereo not given)	28	-9
CSc1nnc2c(n1)OC(c1cc3c(cc1Cl)OCO3)N(C(C)=O)c1ccccc1-2 (stereo not given)	78*	-13
CC(=O)Nc1cccc(-c2csc(Nc3ccc(C(=O)O)cc3)n2)c1	9	-10
O=C(Nc1cccc(-c2nc3ccccc3c(=O)o2)c1)c1ccc(I)cc1	-2	-2
CCOc1cc(C=C2C(=O)c3ccccc3C2=O)cc(Br)c1O	66*	-4
O=C(NCc1ccccc1)c1ccc(-c2ccsc2)nc1	-9	-11
Cc1ccc2[nH]c3c(cc(NCCO)c4c(=O)c5ccccc5c(=O)c43)oc2c1	18	-3
O=S(=O)(c1ccc2[nH]c3c(c2c1)CCCC3)N1CCc2ccccc21	78*	-3
SMILES	mHTT-CaM PPI inh	Pf apPOL block
COc1ccc(-c2noc(C3CCN(CC(=O)Nc4cccc(SC)c4)CC3)n2)cc1	13	-2
Cc1c(Cl)cccc1NC(=O)C(=O)NCc1ccccn1	-18	-8
COc1ccccc1N=Cc1[nH]c2ccc(Br)c(Cl)c2c1O	3	-3
O=C(Nc1nc2ccccc2s1)C1CC(=O)N(CCc2c[nH]c3ccc(Cl)cc23)C1 (stereo not given)	100*	-2
CN1CCN(CCCCSc2ccc(Cl)cc2)CC1	-3	-4
O=C(COc1ccc(F)cc1)N1CCCC(c2ccnc(-c3ccccc3)n2)C1 (stereo not given)	73*	-1
COc1ccc(CNc2cccc(F)c2)cc1Br	-65	-9
Nc1nncn1C(=O)COc1ccc(Br)cc1Cl	1	-4
O=c1c2c3c(sc2nc2c4ccccc4c(NCC4CCCO4)nn12)CCCC3 (stereo not given)	65*	0
O=C1NC(=NS(=O)(=O)c2ccccc2)S/C1=C/c1cccnc1	-7	0
COc1ccccc1C1CC(c2ccc(Br)cc2)=NN1C(=O)c1cccnc1 (stereo not given)	53*	-3
COc1ccc(SCCCC(=O)Nc2nc(-c3cccnc3)cs2)cc1	-8	1
O=C(c1ccoc1)N1CCCC2(C1)Nc1ccccc1NC2=NC1CCCC1 (stereo not given)	69*	4
O=C(O)c1[nH]c2ccccc2c1CC(=O)N1CCN(c2ccc([N+](=O)[O-])cc2)CC1	7	-3
CC1CCN(c2ncc3c(n2)CCN(Cc2cccc(F)c2F)C3)CC1	74*	-3
COc1cccc2c1NC(c1ccc(Br)cc1)C1CC=CC21 (stereo not given)	58*	5
O=C1CC(c2ccccc2)CC2=C1C(c1ccc(F)cc1)Nc1ccccc1N2 (stereo not given)	11	-13
CCN(CC)c1ccc(C2N(c3cc(Cl)ccc3OC)C(=O)C3CCCN32)cc1 (stereo not given)	75*	-1
Cc1cc(=O)[nH]c(-n2nc(-c3ccccc3)cc2NC(=O)CCSc2ccccc2)n1	-13	-10
COc1cccc(Oc2c(C)oc3c4c(ccc3c2=O)OCN(Cc2ccccn2)C4)c1	100*	-88
